# aSyn UTR act – Activators working through SNCA 5'UTR binding (MLPCN) | 300,000 tested, 7.1% active | AID 1814 | activity score, % (tested at 7.5 µM), hits read low | alpha-synuclein 5'UTR reporter, activators screen; in the data active = activity score below about -60%
# * hit, by the source's call. The list is a sample of the results.
SMILES,aSyn UTR act
CCc1ccccc1NC(=O)c1cc(-c2cccs2)on1,-125*
O=C(Nc1cc(Cl)ccc1O)c1cc(-c2ccco2)on1,-233*
O=C(CNC(=O)c1ccc2c(c1)OCO2)Nc1ncccc1O,-77*
CCOc1ccc(/C=C/C2=Cc3c(sc(NC(=O)CSc4n[nH]c(N)n4)c3C#N)C(C)(C)C2)cc1,-95*
COc1ccc2c(c1)NC(=O)CC(c1ccccc1)=N2,-72*
c1ccc(-c2csc(NC3=NCCCCC3)n2)cc1,-99*
COc1cccc(-c2nc(=S)c3c(o2)CCCC3)c1,-118*
O=C(C[n+]1cc(-c2ccccc2)n2c1CCC2)Nc1nc(-c2ccccc2)cs1,-73*
CCOC(=O)c1cnc(-c2ccccc2)nc1N,-148*
O=C(Nc1ccc2c(c1)OCCO2)c1cccc(Br)c1,-150*
CCc1ccc(-c2csc(NC(=O)Oc3ccccc3)n2)cc1,-161*
Cc1ccc(-c2csc(NC(=O)c3cccc(S(=O)(=O)N4CCN(C)CC4)c3)n2)cc1,-66*
CCN(C(=O)c1cccs1)c1nc(-c2ccc(OC)cc2)cs1,-130*
CCn1c(C)csc1=NC(=O)c1ccccc1,-112*
CC(=O)Nc1ccc(-c2nc3cc(Cl)ccc3o2)cc1,-73*
COc1ccc2c(c1)C1=NN(/C(C)=C/C(C)=O)C(c3ccc(F)cc3)C1CC2 (stereo unspecified),-78*
CCN1CCC2(CC1)Oc1c(OC)cccc1C1CC(c3cccnc3)=NN12 (stereo unspecified),-128*
O=Nc1c(-c2ccccc2)cc2ccccn12,-211*
O=C(Nc1ccc(F)cc1F)Nc1ccc(F)cc1F,-87*
Cc1ccc(NC(=O)CSCc2ccc(F)cc2)cc1,-81*
CC1SCC(NC(=O)c2ccc(Cl)cc2)CS1 (stereo unspecified),-111*
CCOc1ccc(S(=O)(=O)Nc2cc(OC)ccc2OC)cc1,81
Cc1ccc(SCC(=O)NC(C)(C)C)cc1,-66*
O=C(OCCOc1ccccc1)c1n[nH]c2ccccc12,-168*
Cc1cccc(NC(=O)c2ccc(C(=O)c3ccccc3)o2)c1,-156*
SMILES,aSyn UTR act
COc1ccccc1C(=O)Nc1cccc2cccnc12,-81*
CCOC(=O)C1=C(c2ccccc2)O/C(=C(/C#N)C(F)(F)F)S1,-64*
CN1CCN(CC(=O)N(C)c2nc(-c3ccccc3)cs2)CC1,-150*
COc1ccccc1C(=O)Nc1ccccc1SC(=O)c1ccccc1OC,-112*
COc1ccc(C(=O)CC(=O)C(=O)Nc2ccc(C)c(C)c2)cc1,-63*
Cc1ccccc1CNC(=O)Cc1ccccc1[N+](=O)[O-],-96*
O=C(Nc1ccccc1[N+](=O)[O-])c1ccc(S(=O)(=O)N2CCCC2)cc1,-131*
CCS(=O)(=O)N1Cc2ccccc2CC1C(=O)Nc1nccs1 (stereo unspecified),-167*
Cc1ccc(NC(=O)CCOc2ccccc2)cc1,-203*
O=[N+]([O-])c1cc([N+](=O)[O-])c2cc3ccccc3nc2c1,-176*
N#CC1=C(N)OC2=C(CCc3ccccc32)C1c1ccccc1 (stereo unspecified),70
CC(=O)Nc1ccc(-c2csc(NCCc3ccccc3)n2)cc1,-141*
Cc1cccc(C(=O)Nc2nnc(SCC(=O)NC3CC3)s2)c1,-66*
Clc1cccc(CSc2ccc(-c3ccco3)nn2)c1,-84*
Cn1nc(CC(=O)Nc2ccc(N3CCN(C(=O)OC(C)(C)C)CC3)cc2)c2ccccc2c1=O,77
CC1=Nc2ccccc2N=C(N)C1c1ccccc1 (stereo unspecified),-124*
CCc1ccccc1NC(=O)c1cnc2scc(C)n2c1=O,-99*
O=C(Nc1nc2cc3c(cc2s1)OCO3)C1CCCCC1,-140*
CCC(=O)Nc1ccc(-c2ccc(N3CCC(C)CC3)nn2)cc1,-96*
COc1cc(O)c2c(=O)cc(-c3ccccc3)oc2c1,-145*
CCN1C(=O)/C(=C/C=C2/CCCN2C)OC1=S,-152*
O=[N+]([O-])c1ccc(/C=C2\CCC(C3=CCCC3)=C2N2CCOCC2)cc1,-74*
O=C(c1ccccn1)c1cc2ccccc2n1S(=O)(=O)c1ccccc1,-91*
Cc1cc(C)c2sc(NC(=O)C3CC3)nc2c1,-89*
COc1cccc(N2CCN(c3cnc4ccccc4n3)CC2)c1,-116*
SMILES,aSyn UTR act
O=C(N/N=C\c1cccc(Cl)c1)c1n[nH]c2c1CCCC2,-152*
Cc1ccc(N2C(=O)CC(Sc3nc(C)cc(C)n3)C2=O)cc1 (stereo unspecified),-63*
CC(=O)Nc1ccc(-c2csc(NCc3ccco3)n2)cc1,-138*
O=C(CCl)N(c1ccccc1)C1CCS(=O)(=O)C1 (stereo unspecified),-109*
COc1ccc(/C=C/c2cc(C(F)(F)F)on2)cc1,-157*
Cc1onc(-c2ccccc2Cl)c1C(=O)Nc1nc2c(s1)CCCC2,-121*
CCOC(=O)c1[nH]c(C)c(C(=O)c2cc(F)ccc2F)c1C,74
CCOc1ccc(C2=Nn3c(nnc3-c3ccccc3OC)SC2)cc1,109
Cc1cc(C)nc(SCC2COc3ccccc3O2)n1 (stereo unspecified),-71*
CN(C)/C=C(\C#N)C(=O)Nc1ccccc1,-73*
Cn1c(=O)c(C(=O)Nc2ccccc2S(N)(=O)=O)c(O)c2ccccc21,-64*
O=C(Nc1csc(Cl)c1)c1ccccc1,-161*
CCOc1ccc(NC(=O)Nc2cc(C)ccc2F)cc1,-199*
Cc1cc(CNC(=O)c2cc(COc3ccc(F)c(F)c3)on2)nn1C,-124*
CC(=O)N(/N=C1\Sc2ccccc2C1=O)c1ccccc1C,-170*
CC(/C=C/c1ccc(N(C)C)cc1)=N\N=C(/N)SC1CC(=O)N(c2ccc(C(=O)O)cc2)C1=O (stereo unspecified),-68*
O=C(Nc1ccccc1)Nc1nnc(-c2cccs2)s1,-182*
CCc1cc(C(=O)COc2ccc(F)cc2)c(O)cc1O,-104*
CCOc1ccc(NC(=O)c2cnc3scc(C)n3c2=O)cc1,-104*
CCOC(=O)c1ccc(NC(=O)c2ccccc2C)cc1,-156*
C=CCn1c(=O)/c(=C2/Sc3cc(OC)ccc3N2C)s/c1=C1\C(=O)N(CC)C(=S)N1C,-98*
O=C(/C=C/c1cccc([N+](=O)[O-])c1)c1cccs1,-77*
Cc1ccc(C(=O)c2cccc(N)c2)cc1C,82
O=C(OCc1ccccc1)N1CCc2ccccc21,-119*
CN(C)CCN(C(=O)c1ccc2c(c1)OCCO2)c1nc2c(Cl)cccc2s1,-97*
SMILES,aSyn UTR act
O=C(c1ccc(-c2ccccc2Cl)o1)N1CCN(S(=O)(=O)c2cccs2)CC1,-114*
O=C(NCc1ccco1)c1cc(-c2cccc(Cl)c2)on1,-92*
Cc1ccc(C(=O)O/N=C(\N)c2ccccn2)c(C)c1,106
O=[N+]([O-])c1ccc(-c2cnc3ccccc3n2)cc1,-124*
COc1ccc(C2Nc3ccccc3C(=O)N2c2ccc(C)cc2)cc1Cn1cc([N+](=O)[O-])cn1 (stereo unspecified),-87*
Cc1ccc(/C=N/NC(=O)c2c(C)nc3ccc(Br)cn23)cc1,80
O=C(Nc1ccc(N2CCN(C(=O)c3cccs3)CC2)cc1)c1ccc([N+](=O)[O-])o1,106
CCC(N=c1cc(-c2ccc(OC)cc2)oc2ccc(C)cc12)C(=O)O (stereo unspecified),-120*
Cc1c(C(=O)Nc2cccc(F)c2)cnn1-c1ccccc1,-212*

# Bioassay records (PubChem)
